In PubChem BioAssay AID1159580 (chemical genetic matrix, 2015):
Where “and” joins values, the source holds several entries; their conditions need not be identical. Identical values can stand only once. About 2,000 (36%) of roughly 5,500 compounds were called active. Roughly 18% stayed inconclusive and do not appear here. Rule as the data show it: active = normalized growth mostly below about 0.91 (no sharp cut-off); inconclusive = no clear call, values can overlap the other calls; inactive = mostly above about 0.92. Some of the results follow.

Test: chemical genetic growth profiling, strain panel (AID 1159580);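 also: tested at 20 µM; growth read once vehicle control cultures reached saturation at 30 °C; 1 = growth at the plate median or of vehicle wells; lower values mean less growth of the strain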
Conditions: S. cerevisiae deletion strains, growth OD

Measured: normalized growth

Oc1c(Cl)cc(Cl)c(Cl)c1Cc1c(O)c(Cl)cc(Cl)c1Cl
active: locus YAL021C, strain ccr4, stronger effect = lower value 0.0649 | locus YAL026C, strain drs2, stronger effect = lower value 0.0639 | locus YAL030W, strain snc1, stronger effect = lower value 0.0572 | locus YBL061C, strain skt5, stronger effect = lower value 0.0628 | locus YBR009C, strain hhf1, stronger effect = lower value 0.0575 | locus YBR021W, strain FUR4, stronger effect = lower value 0.0863 | locus YBR023C, strain chs3, stronger effect = lower value 0.0623 | locus YBR171W, strain sec66, stronger effect = lower value 0.0838 | locus YBR229C, strain ROT2, stronger effect = lower value 0.0457 | locus YBR231C, strain swc5, stronger effect = lower value 0.0612 | locus YBR279W, strain paf1, stronger effect = lower value 0.0633 | locus YCL011C, strain gbp2, stronger effect = lower value 0.0558 | locus YCL016C, strain dcc1, stronger effect = lower value 0.0684 | locus YCL029C, strain bik1, stronger effect = lower value 0.0602 | locus YCL061C, strain MRC1, stronger effect = lower value 0.064 | locus YCL069W, strain vba3, stronger effect = lower value 0.0605 | locus YCR088W, strain abp1, stronger effect = lower value 0.0632 | locus YDL005C, strain med2, stronger effect = lower value 0.0765 | locus YDL035C, strain GPR1, stronger effect = lower value 0.0447 | locus YDL040C, strain nat1, stronger effect = lower value 0.0596 | locus YDL074C, strain BRE1, stronger effect = lower value 0.0681 | locus YDL101C, strain DUN1, stronger effect = lower value 0.0525 | locus YDL185W, strain tfp1, stronger effect = lower value 0.0761 | locus YDL192W, strain arf1, stronger effect = lower value 0.0596 | locus YDR001C, strain nth1, stronger effect = lower value 0.0623 | locus YDR069C, strain doa4, stronger effect = lower value 0.0643 | locus YDR101C, strain arx1, stronger effect = lower value 0.0573 | locus YDR137W, strain rgp1, stronger effect = lower value 0.108 | locus YDR159W, strain sac3, stronger effect = lower value 0.111 | locus YDR162C, strain NBP2, stronger effect = lower value 0.0454 | locus YDR195W, strain ref2 0.126 | locus YDR297W, strain sur2, stronger effect = lower value 0.0566 | locus YDR318W, strain mcm21, stronger effect = lower value 0.0637 | locus YDR334W, strain swr1, stronger effect = lower value 0.0669 | locus YDR335W, strain msn5, stronger effect = lower value 0.061 | locus YDR388W, stronger effect = lower value 0.0571 | locus YDR392W, strain spt3, stronger effect = lower value 0.0734 | locus YDR502C, strain sam2, stronger effect = lower value 0.0651 | locus YEL003W, strain gim4, stronger effect = lower value 0.0558 | locus YEL037C, strain rad23, stronger effect = lower value 0.0567 | locus YEL061C, strain CIN8 (second series), stronger effect = lower value 0.0634 | locus YEL061C, strain CIN8, stronger effect = lower value 0.0485 | locus YER015W, strain faa2, stronger effect = lower value 0.065 | locus YER016W, strain bim1, stronger effect = lower value 0.0638 | locus YER110C, stronger effect = lower value 0.0729 | locus YER111C, strain swi4, stronger effect = lower value 0.0725 | locus YER155C, strain BEM2 (second series), stronger effect = lower value 0.0878 | locus YER155C, strain BEM2, stronger effect = lower value 0.0604 | locus YER167W, strain BCK2, stronger effect = lower value 0.0476 | locus YFR010W, strain ubp6, stronger effect = lower value 0.0712 | locus YGL078C, strain dbp3, stronger effect = lower value 0.108 | locus YGL086W, strain mad1, stronger effect = lower value 0.0548 | locus YGL167C, strain pmr1, stronger effect = lower value 0.0813 | locus YGL173C, strain kem1, stronger effect = lower value 0.0685 | locus YGL227W, strain vid30, stronger effect = lower value 0.0622 | locus YGL240W, strain doc1, stronger effect = lower value 0.0737 | locus YGL248W, strain PDE1, stronger effect = lower value 0.0447 | locus YGL253W, strain hxk2, stronger effect = lower value 0.0537 | locus YGR135W, strain pre9, stronger effect = lower value 0.0633 | locus YGR252W, strain gcn5, stronger effect = lower value 0.179 | locus YHR013C, strain ard1, stronger effect = lower value 0.108 | locus YHR027C, strain rpn1, stronger effect = lower value 0.0624 | locus YHR030C, strain SLT2, stronger effect = lower value 0.0509 and 0.0952 | locus YHR079C, strain IRE1 (second series), stronger effect = lower value 0.0571 | locus YHR079C, strain IRE1, stronger effect = lower value 0.137 | locus YHR094C, strain hxt1, stronger effect = lower value 0.0585 | locus YHR129C, strain ARP1, stronger effect = lower value 0.0547 | locus YHR142W, strain chs7, stronger effect = lower value 0.0728 | locus YHR200W, strain rpn10, stronger effect = lower value 0.0603 | locus YIL066C, strain RNR3, stronger effect = lower value 0.0457 | locus YIL073C, strain SPO22, stronger effect = lower value 0.0959 | locus YIL125W, strain kgd1, stronger effect = lower value 0.0781 | locus YIR030C, strain dcg1, stronger effect = lower value 0.0579 | locus YJL092W, strain hpr5, stronger effect = lower value 0.0606 | locus YJL095W, strain BCK1 (second series), stronger effect = lower value 0.0579 | locus YJL095W, strain BCK1, stronger effect = lower value 0.0575 and 0.0959 | locus YJL115W, strain asf1, stronger effect = lower value 0.0753 | locus YJL129C, strain trk1, stronger effect = lower value 0.0909 | locus YJL134W, strain LCB3, stronger effect = lower value 0.0469 | locus YJL154C, strain vps35, stronger effect = lower value 0.0611 | locus YJL164C, strain tpk1, stronger effect = lower value 0.0591 | locus YJL166W, strain qcr8, stronger effect = lower value 0.0615 | locus YJL168C, strain set2, stronger effect = lower value 0.0584 | locus YJL187C, strain SWE1 (second series), stronger effect = lower value 0.0437 | locus YJR043C, strain POL32, stronger effect = lower value 0.0543 | locus YJR066W, strain TOR1, stronger effect = lower value 0.0109 | locus YKL009W, strain mrt4, stronger effect = lower value 0.13 | locus YKL068W, stronger effect = lower value 0.0876 | locus YKL085W, strain MDH1 (second series), stronger effect = lower value 0.0638 | locus YKL085W, strain MDH1, stronger effect = lower value 0.0638 | locus YKL160W, strain elf1, stronger effect = lower value 0.0626 | locus YKL190W, strain CNB1, stronger effect = lower value 0.0457 | locus YKR001C, strain vps1, stronger effect = lower value 0.064 | locus YKR026C, strain gcn3, stronger effect = lower value 0.063 | locus YKR091W, strain srl3, stronger effect = lower value 0.058 | locus YLL001W, strain dnm1, stronger effect = lower value 0.0618 | locus YLL026W, stronger effect = lower value 0.0568 | locus YLL041C, strain sdh2, stronger effect = lower value 0.0572 | locus YLR027C, strain aat2, stronger effect = lower value 0.0557 | locus YLR039C, strain RIC1, stronger effect = lower value 0.101 | locus YLR058C, strain SHM2, stronger effect = lower value 0.0462 | locus YLR102C, strain apc9, stronger effect = lower value 0.0599 | locus YLR113W, strain HOG1, stronger effect = lower value 0.119 | locus YLR221C, strain rsa3, stronger effect = lower value 0.064 | locus YLR258W, strain gsy2, stronger effect = lower value 0.0646 | locus YLR262C, strain YPT6 (second series), stronger effect = lower value 0.0785 | locus YLR262C, strain YPT6, stronger effect = lower value 0.114 | locus YLR268W, strain sec22, stronger effect = lower value 0.0689 | locus YLR320W, strain mms22, stronger effect = lower value 0.0782 | locus YLR330W, strain CHS5, stronger effect = lower value 0.0515 | locus YLR342W, strain FKS1 (second series), stronger effect = lower value 0.0549 | locus YLR342W, strain FKS1, stronger effect = lower value 0.0674 | locus YLR357W, strain rsc2, stronger effect = lower value 0.132 | locus YLR370C, strain arc18, stronger effect = lower value 0.0635 | locus YLR371W, strain rom2, stronger effect = lower value 0.0617 | locus YLR384C, strain iki3, stronger effect = lower value 0.0627 | locus YLR418C, strain cdc73, stronger effect = lower value 0.102 | locus YML016C, strain PPZ1, stronger effect = lower value 0.0443 | locus YML032C, strain rad52, stronger effect = lower value 0.0719 | locus YML120C, strain ndi1, stronger effect = lower value 0.0723 | locus YML124C, strain tub3, stronger effect = lower value 0.0588 | locus YMR058W, strain fet3, stronger effect = lower value 0.06 | locus YMR078C, strain ctf18, stronger effect = lower value 0.0715 | locus YMR125W, strain sto1, stronger effect = lower value 0.0705 | locus YMR129W, stronger effect = lower value 0.0593 | locus YMR205C, strain PFK2, stronger effect = lower value 0.0865 | locus YMR223W, strain ubp8, stronger effect = lower value 0.064 | locus YMR231W, strain pep5, stronger effect = lower value 0.0739 | locus YMR307W, strain GAS1, stronger effect = lower value 0.095 | locus YNL067W, strain RPL9B, stronger effect = lower value 0.0449 | locus YNL071W, strain lat1, stronger effect = lower value 0.0618 | locus YNL183C, strain NPR1, stronger effect = lower value -0.000219 | locus YNL209W, strain ssb2, stronger effect = lower value 0.0615 | locus YNL233W, strain BNI4, stronger effect = lower value 0.0507 | locus YNL248C, strain rpa49, stronger effect = lower value 0.0739 | locus YNL250W, strain rad50, stronger effect = lower value 0.232 | locus YNL271C, strain bni1, stronger effect = lower value 0.0767 | locus YNL298W, strain CLA4, stronger effect = lower value 0.0832 | locus YNL307C, strain MCK1, stronger effect = lower value 0.0665 | locus YNL322C, strain KRE1 (second series), stronger effect = lower value 0.0815 | locus YNR049C, strain mso1, stronger effect = lower value 0.0574 | locus YNR052C, strain pop2, stronger effect = lower value 0.0618 | locus YOL147C, strain pex11, stronger effect = lower value 0.0569 | locus YOR001W, strain rrp6, stronger effect = lower value 0.0782 | locus YOR061W, strain CKA2, stronger effect = lower value 0.0448 | locus YOR069W, strain VPS5, stronger effect = lower value 0.0463 | locus YOR070C, strain gyp1, stronger effect = lower value 0.0582 | locus YOR080W, strain dia2, stronger effect = lower value 0.0666 | locus YOR083W, strain WHI5, stronger effect = lower value 0.065 | locus YOR106W, strain vam3, stronger effect = lower value 0.0665 | locus YOR136W, strain idh2, stronger effect = lower value 0.0719 | locus YOR144C, strain elg1, stronger effect = lower value 0.0552 | locus YOR184W, strain ser1, stronger effect = lower value 0.075 | locus YOR231W, strain MKK1, stronger effect = lower value 0.112 | locus YOR265W, strain rbl2, stronger effect = lower value 0.065 | locus YOR270C, strain vph1, stronger effect = lower value 0.0914 | locus YOR290C, strain snf2, stronger effect = lower value 0.0645 | locus YOR316C, strain cot1, stronger effect = lower value 0.0584 | locus YPL051W, strain arl3, stronger effect = lower value 0.0639 | locus YPL078C, strain atp4, stronger effect = lower value 0.0652 | locus YPL106C, strain sse1, stronger effect = lower value 0.1 | locus YPL240C, strain hsp82, stronger effect = lower value 0.0579 | locus YPL256C, strain CLN2, stronger effect = lower value 0.116 | locus YPR119W, strain clb2, stronger effect = lower value 0.0624 | locus YPR141C, strain kar3, stronger effect = lower value 0.0848 | locus YPR163C, strain tif3, stronger effect = lower value 0.0697 | locus YPR167C, strain met16, stronger effect = lower value 0.0631 | strain wtn01, stronger effect = lower value 0.0656
